# Source: the antibiotic and cytotoxicity screens of Wong et al. (2023)
# The whole screen tested about 39,000 compounds, of which about 500 (1.3%) were called active. What follows is part of a selection rich in actives, with near analogues and random picks from the rest.
# System: S. aureus RN4220
# Assay: growth inhibition call (relative growth <= 0.2)
# Settings: 50 µM
row,SMILES,growth inhibition call
1,COCC(=O)N1C[C@]2(C1)CN([C@@H](CO)c1[nH]c3cc(ccc3c12)OC)S(=O)(=O)C,inactive
2,CCCCCCCCCCCCC[N+](C)(C)Cc1ccccc1.O.[Cl-],inactive
3,C[C@H](CO)N1C[C@H](C)[C@@H](CN(C)C(=O)Nc2cccc(C(F)(F)F)c2)OCc2cnnn2CCCC1=O,inactive
4,O=C(C[C@H]1CC[C@@H]2[C@H](COC[C@H](O)CN2C(=O)Nc2cc(Cl)cc(Cl)c2)O1)N1CCOCC1,inactive
5,O=C(C[C@H]1C=C[C@H](NS(=O)(=O)c2ccc(F)cc2)[C@@H](CO)O1)N1CCC(Cc2ccccc2)CC1,inactive
6,CO[C@H]1O[C@H](CO)[C@@H](OC(=O)Nc2ccc(Br)cc2)[C@@H]2OC(=O)[C@H](Cc3cccc(Br)c3)C/C=C/C[C@@H](Cc3cccc(Br)c3)C(=O)O[C@@H]12,inactive
7,CCS(=O)(=O)N1CC[C@]2(CC1)CN([C@H](CO)c1c2c2ccc(cc2n1C)OC)C(=O)CN1CCOCC1,inactive
8,O=C(C[C@@H]1CC[C@H]2[C@@H](COC[C@H](O)CN2C(=O)Nc2cccc(Cl)c2)O1)NCc1ccccc1F,active
9,COc1ccc(/C=C/CN2CCC(C(=O)N[C@@H](c3ccc(F)cc3)c3ccc4ccccc4n3)CC2)cc1,inactive
10,CN(C)CCCNC(=O)C[C@H]1CC[C@H]2[C@@H](COC[C@@H](O)CN2S(=O)(=O)c2ccc(F)cc2)O1,inactive
11,C[C@@]12CCC[C@](C)(C(=O)O[C@@H]3O[C@H](CO)[C@@H](O)[C@H](O)[C@H]3O)[C@@H]1CC[C@]13C[C@H](CC[C@@H]12)[C@](O)(CO)C3,inactive
12,COc1ccccc1CNC(=O)C[C@@H]1CC[C@H]2[C@@H](COC[C@H](O)CN2C(=O)Nc2ccc(Cl)cc2)O1,inactive
13,CCCCCCCCCCCCCCCC(=O)O[C@@H]1[C@@H](O)[C@@H](O)[C@@H]([C@H](NC(=O)[C@@H]2C[C@@H](CCC)CN2C)[C@H](C)Cl)O[C@@H]1SC,inactive
14,N#CCN1CCSCC1,inactive
15,C[C@H](CO)N1C[C@H](C)[C@H](CN(C)S(=O)(=O)c2ccc(Oc3ccccc3)cc2)OCc2cnnn2CCCC1=O,inactive
16,NCC[S@@](=O)c1c(-c2ccc(F)cc2)[nH]c2ccccc12,inactive
17,O=C(NCc1ccc(Oc2ccccc2)cc1)c1nc(-c2cc(Br)c(O)c(Br)c2)no1,active
18,O=C(C[C@@H]1CC[C@@H]2[C@H](COC[C@H](O)CN2C(=O)Nc2cccc(Cl)c2)O1)NCCCN1CCOCC1,active
19,CCCCc1nn(-c2ccccc2C(F)(F)F)c(=O)n1Cc1ccc(-c2ccccc2S(=O)(=O)NC(=O)c2sccc2C)cc1,active
20,C[C@H]1CN([C@@H](C)CO)C(=O)c2cc(NC(=O)C3CC3)ccc2O[C@H]1CN(C)C(=O)Nc1ccc2c(c1)OCO2,inactive
21,O=C(NCC(F)(F)F)[C@H]1[C@H](CO)[C@H]2Cn3c(cccc3=O)[C@@H]1N2C(=O)C1CCC1,inactive
22,CO[C@@H]1CN(C)C(=O)c2cc(NS(C)(=O)=O)ccc2OC[C@@H](C)N(C(=O)C2CCCCC2)C[C@@H]1C,inactive
23,C[C@H](CO)N1C[C@H](C)[C@H](CN(C)S(=O)(=O)c2ccccc2)Oc2ccc(NS(C)(=O)=O)cc2CC1=O,inactive
24,CO[C@H](CN(C)S(=O)(=O)c1cn(C)cn1)[C@H](C)CN(C(=O)Nc1ccc(C(F)(F)F)cc1)[C@H](C)CO,active
25,C[C@@H]1CN([C@@H](C)CO)C(=O)c2cc(NC(=O)c3ccncc3)ccc2O[C@@H](C)CCCCO[C@@H]1CN(C)S(=O)(=O)c1cn(C)cn1,inactive
26,C[C@H](CO)N1C[C@H](C)[C@@H](CN(C)Cc2ccc(C(F)(F)F)cc2)OCCCC[C@H](C)Oc2ccc(NS(=O)(=O)c3cn(C)cn3)cc2C1=O,inactive

row,SMILES,growth inhibition call
1,C[C@@H]1CCCCO[C@@H](CN(C)C(=O)Nc2ccc(F)cc2)[C@H](C)CN([C@H](C)CO)C(=O)c2cc(NS(=O)(=O)c3ccc(F)cc3)ccc2O1,inactive
2,CN(C)c1ncnc2c1ncn2[C@H]1O[C@@H](CO)[C@@H](N)[C@@H]1O,inactive
3,COc1ccc(OCCN2CCC(C(=O)N[C@@H](c3ccc(F)cc3)c3ccc4ccccc4n3)CC2)cc1,inactive
4,CC(=O)N(C)C[C@@H]1Oc2ncc(C#CC(C)(C)O)cc2C(=O)N([C@@H](C)CO)C[C@@H]1C,inactive
5,CC(=O)O[C@@H]1CC[C@@]2(C)[C@@H](CC[C@]3(C)[C@@H]2C(=O)C=C2[C@@H]4[C@@H](C)[C@H](C)CC[C@]4(C)CC[C@]23C)[C@@]1(C)C(=O)O,active
6,COc1cc(/C=C/c2cc(/C=C/c3ccc(O)c(OC)c3)n(Cc3ccc4c(c3)OCO4)c(=S)n2)ccc1O,inactive
7,Cc1cccc(OC[C@@H](O)CN)c1,inactive
8,COc1ccc2c3c(n(c2c1)C)[C@@H](CO)N(C[C@]13CN(C1)C(=O)CN(C)C)C(=O)CN(C)C,inactive
9,C[C@H](CO)N1C[C@H](C)[C@@H](CN(C)S(=O)(=O)c2cccs2)OCCCC[C@H](C)Oc2ccc(NC(=O)Nc3cccc4ccccc34)cc2C1=O,inactive
10,C[C@@H]1CCCCO[C@@H](CN(C)Cc2ccccc2)[C@@H](C)CN([C@@H](C)CO)C(=O)c2cc(NS(=O)(=O)c3ccc(F)cc3)ccc2O1,inactive
11,CC1CCc2cc(F)cc3c(=O)c(C(=O)O)cn1c23 (stereo not drawn),active
12,C[C@@H]1CCCCO[C@@H](CN(C)C(=O)CCC(F)(F)F)[C@@H](C)CN([C@H](C)CO)C(=O)c2cc(NC(=O)NC3CCCCC3)ccc2O1,inactive
13,CCC(=O)NC[C@H](Cc1ccc(OCCc2nc(-c3ccccc3)oc2C)cc1)N/C(C)=C\C(=O)c1ccc(C(F)(F)F)cc1,inactive
14,Cn1cnc(S(=O)(=O)N2C[C@@H](O)COC[C@H]3O[C@@H](CC(=O)NCc4ccc(F)cc4)CC[C@@H]32)c1,inactive
15,O=C(C[C@@H]1CC[C@@H]2[C@H](COC[C@H](O)CN2S(=O)(=O)c2ccc(Cl)cc2)O1)NCC1CCCCC1,inactive
16,CN([NH2+][O-])c1ccc(O)c(O)c1,inactive
17,C[C@@H]1CN([C@H](C)CO)C(=O)Cc2cc(NC(=O)CCN3CCOCC3)ccc2O[C@@H]1CN(C)C(=O)Nc1ccc2c(c1)OCO2,inactive
18,C[C@H](CO)N1C[C@H](C)[C@H](CN(C)Cc2ccc(Cl)c(Cl)c2)Oc2ccc(NC(=O)Nc3ccc(F)cc3)cc2CC1=O,inactive
19,O=C([C@H]1[C@H](CO)[C@H]2Cn3c(cccc3=O)[C@@H]1N2CC1CCCC1)N1CCOCC1,inactive
20,C[C@H](CO)N1C[C@H](C)[C@@H](CN(C)Cc2ccc(C(F)(F)F)cc2)OCCCC[C@H](C)Oc2ccc(NC(=O)c3ccccc3)cc2C1=O,inactive
21,Cc1ccc(S(=O)(=O)Nc2ccc3c(c2)C(=O)N([C@H](C)CO)C[C@H](C)[C@H](CN(C)C(=O)Nc2c(C)noc2C)OCCCC[C@H](C)O3)cc1,inactive
22,Cc1cn2nc([C@@H]3CCCCN3C(=O)c3cc(Cl)ccc3NS(C)(=O)=O)cc2nc1N1CC[C@H](N)C1,inactive
23,C[C@H]1CN([C@@H](C)CO)C(=O)c2cc(C#Cc3ccccc3F)cnc2O[C@@H]1CN(C)C(=O)C1CCOCC1,inactive
24,CC(C)(C)CC(C)(C)c1ccc(OCCOCC[N+](C)(C)Cc2ccccc2)cc1.[Cl-],active
25,CC(=O)OCC1=C(C(=O)[O-])N2C(=O)C(NC(=O)Cc3cccs3)C2SC1.[Na+] (stereo not drawn),active
26,C=CC[C@@H](CC(=O)NCCO)C(=O)NCCOC(=O)[C@H](CC=C)NC(=O)OCC1c2ccccc2-c2ccccc21,inactive

row,SMILES,growth inhibition call
1,C[C@@H]1CN([C@@H](C)CO)C(=O)c2cc(NC(=O)Nc3ccc(C(F)(F)F)cc3)ccc2O[C@@H]1CN(C)C(=O)Nc1ccc2c(c1)OCO2,inactive
2,C[C@@H]1CN([C@@H](C)CO)S(=O)(=O)c2ccc(C#Cc3ccncc3)cc2O[C@H]1CN(C)C(=O)C1CCOCC1,inactive
3,CC1C(NC(=O)C(=NOC(C)(C)C(=O)O)c2csc(N)n2)C(=O)N1S(=O)(=O)O (stereo not drawn),inactive
4,Cn1cnc(CCNC(=O)C[C@@H]2CC[C@H]3[C@@H](COC[C@@H](O)CN3C(=O)Nc3ccc(Cl)cc3)O2)c1,inactive
5,Cc1nnc(NCCc2ccccc2)n(N)c1=O,inactive
6,C[C@@H]1CN([C@H](C)CO)C(=O)c2cccc(NC(=O)Nc3ccc(C(F)(F)F)cc3)c2O[C@H]1CN(C)CC1CCCCC1,inactive
7,COC(=O)CCCCCCC(=O)Nc1ccc(NC(=O)CCCC[P+](c2ccccc2)(c2ccccc2)c2ccccc2)cc1,active
8,Cl.N=C(NN=Cc1ccc(Cl)cc1)NN=Cc1ccc(Cl)cc1,inactive
9,C[C@@H]1CN([C@@H](C)CO)C(=O)c2cccc(NC(=O)Nc3ccc(C(F)(F)F)cc3)c2O[C@H]1CN(C)C(=O)Nc1ccc(F)cc1,active
10,C[C@H](CO)N1C[C@H](C)[C@@H](CN(C)C(=O)C2CCCCC2)OCCCC[C@H](C)Oc2ccc(NC(=O)Nc3ccc(C(F)(F)F)cc3)cc2C1=O,inactive
11,Cc1nnc(SCC2=C(C(=O)[O-])N3C(=O)C(NC(=O)Cn4cnnn4)C3SC2)s1.[Na+] (stereo not drawn),active
12,Cc1onc(-c2ccccc2)c1C#N,inactive
13,COc1ccc(S(=O)(=O)Nc2ccc3c(c2)C(=O)N([C@@H](C)CO)C[C@H](C)[C@H](CN(C)CC2CC2)O3)cc1,inactive
14,CC1CC2C3CCC4=CC(=O)C=CC4(C)C3(Cl)C(O)CC2(C)C1(OC(=O)c1ccco1)C(=O)CCl (stereo not drawn),inactive
15,CC(C)NC(=O)Nc1cccc2c1O[C@H](CN(C)S(=O)(=O)c1ccc(F)cc1)[C@H](C)CN([C@H](C)CO)C2=O,inactive
16,C[C@@H]1CN([C@@H](C)CO)C(=O)c2cc(NS(=O)(=O)c3cn(C)cn3)ccc2O[C@@H](C)CCCCO[C@@H]1CN(C)S(=O)(=O)c1cccs1,inactive
17,O=C(C[C@H]1CC[C@@H]2[C@H](COC[C@@H](O)CN2C(=O)Nc2cccc(Cl)c2)O1)NCCCN1CCOCC1,active
18,NNCCc1ccccc1,active
19,CC(=O)Oc1ccccc1C(=O)Nc1ccccc1,inactive
20,O=C1O[C@H](c2ccccc2)[C@H](c2ccccc2)N2[C@H]1[C@@H](C(=O)N1CCCCCCC1)[C@]1(C(=O)Nc3ccc(C#CC4=CCCCC4)cc31)[C@H]2c1ccc(O)cc1,inactive
21,CC1(C)SC2C(NC(=O)C(N)c3ccccc3)C(=O)N2C1C(=O)[O-].[Na+] (stereo not drawn),inactive
22,COc1ccc(NC(=O)N(C)C[C@@H]2Oc3c(NS(C)(=O)=O)cccc3C(=O)N([C@H](C)CO)C[C@H]2C)cc1,inactive
23,COc1ccc(NC(=O)Nc2ccc3c(c2)C(=O)N([C@H](C)CO)C[C@H](C)[C@@H](CN(C)C(=O)c2ccccc2)OCCCC[C@H](C)O3)cc1,inactive
24,C[C@H]1CCCCO[C@H](CN(C)S(=O)(=O)c2ccc(F)cc2)[C@@H](C)CN([C@@H](C)CO)C(=O)c2cc(NS(C)(=O)=O)ccc2O1,inactive
25,COc1ccc(NC(=O)N(C)C[C@@H]2OCCCC[C@H](C)Oc3ccc(NS(=O)(=O)c4ccc(Cl)cc4)cc3C(=O)N([C@H](C)CO)C[C@H]2C)cc1,inactive
26,Cc1cccnc1[C@H](c1ccc(F)cc1)N(C)C(=O)C1CCN(CCOc2ccc(Cl)cc2Cl)CC1,active
